Measured values as given in PubChem BioAssay (Tox21).
Inconclusive results are not listed. Activity calls are given as the source filed them. Unless noted, calls follow the shape of the dose curve; as a rule, active = well fitted curve in the direction sought with a large enough effect in the repeat runs; inconclusive = weak or mixed curves; inactive = no such curve, though single readings can be large; an effect the other way counts as inactive or inconclusive.

Experiments:
[1] = qHTS assay to identify small molecule antagonists of the sonic hedgehog signaling (Shh) pathway (AID 1259369; calls by dose curve; also: nearly all actives have a fitted effect of over 45% in size; also: potency is read from the fitted curve at half-maximal effect)
Outline: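 NIH/3T3 stable Gli1-Luc clone, 2,000 cells/well, 4hr settle; cpd + conditioned medium 24hr; Luc reagent 30min RT; luminescence.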

[2] = qHTS assay to identify small molecule agonists of the androgen receptor (AR) signaling pathway in the presence of an antagonist - cell viability counter screen (AID 1259379); also: nearly all actives have a fitted effect of over 25% in size; also: potency is read from the fitted curve at half-maximal effect
Outline: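 MDA-kb2 viability measured by CellTiter-Fluor fluorescence in the same wells as the luciferase signal; nilutamide 3.0uM final; 15-point compound titration; 16 hr at 37C.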

[3] = qHTS assay to identify small molecule agonists of the estrogen receptor beta (ER-beta) signaling pathway - cell viability counter screen (AID 1259380); also: nearly all actives have a fitted effect of over 30% in size; also: potency is read from the fitted curve at half-maximal effect
Outline: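 Measured: luminescence from CellTiter-Glo after 30 min at room temperature, added to wells already read for the LiveBLAzer FRET reporter (2 hr substrate); ER-beta-UAS-bla HEK293T cells had 16 hr compound treatment at 37C, 5% CO2.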

[4] = target: Estrogen receptor beta (Homo sapiens) (UniProt Q92731); assay: qHTS assay to identify small molecule agonists of the estrogen receptor beta (ER-beta) signaling pathway (AID 1259377; active = well fitted activation curve with a large enough effect in the signal ratio in the repeat runs, not every such curve was filed as active; the % refers to the signal ratio)
Sequence of Estrogen receptor beta (Homo sapiens) (Q92731 whole entry, looked up): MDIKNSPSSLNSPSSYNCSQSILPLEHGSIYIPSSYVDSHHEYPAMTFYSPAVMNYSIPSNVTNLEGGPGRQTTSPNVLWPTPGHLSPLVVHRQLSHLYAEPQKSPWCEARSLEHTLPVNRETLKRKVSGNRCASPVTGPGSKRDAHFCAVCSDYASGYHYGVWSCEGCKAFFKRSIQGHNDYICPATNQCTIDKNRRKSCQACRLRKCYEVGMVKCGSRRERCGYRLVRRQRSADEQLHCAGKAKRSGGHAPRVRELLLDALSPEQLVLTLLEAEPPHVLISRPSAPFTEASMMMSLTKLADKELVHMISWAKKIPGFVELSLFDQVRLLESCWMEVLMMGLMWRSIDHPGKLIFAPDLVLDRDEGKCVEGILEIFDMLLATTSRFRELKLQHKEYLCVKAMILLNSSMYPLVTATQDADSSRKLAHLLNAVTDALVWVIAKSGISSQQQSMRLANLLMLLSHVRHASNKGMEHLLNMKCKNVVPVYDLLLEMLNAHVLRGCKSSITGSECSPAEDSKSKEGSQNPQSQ
Outline: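 Reporter cells (HEK293T, ER-beta-UAS-bla) receive compounds or DMSO after a 6 hr pre-incubation. They then incubate 16 hr at 37C/5% CO2, and fluorescence from LiveBLAzer B/G substrate is measured after 2 hours at room temperature.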

[5] = target: Estrogen receptor (Homo sapiens) (UniProt P03372); assay: qHTS assay to identify small molecule agonists of the estrogen receptor alpha (ER-alpha) signaling pathway in the presence of an antagonist (AID 1259383; calls by dose curve; also: top concentration of the series differs between compounds; nearly all actives have a fitted effect of over 15% in size)
Sequence of Estrogen receptor (Homo sapiens) (P03372 whole entry, looked up): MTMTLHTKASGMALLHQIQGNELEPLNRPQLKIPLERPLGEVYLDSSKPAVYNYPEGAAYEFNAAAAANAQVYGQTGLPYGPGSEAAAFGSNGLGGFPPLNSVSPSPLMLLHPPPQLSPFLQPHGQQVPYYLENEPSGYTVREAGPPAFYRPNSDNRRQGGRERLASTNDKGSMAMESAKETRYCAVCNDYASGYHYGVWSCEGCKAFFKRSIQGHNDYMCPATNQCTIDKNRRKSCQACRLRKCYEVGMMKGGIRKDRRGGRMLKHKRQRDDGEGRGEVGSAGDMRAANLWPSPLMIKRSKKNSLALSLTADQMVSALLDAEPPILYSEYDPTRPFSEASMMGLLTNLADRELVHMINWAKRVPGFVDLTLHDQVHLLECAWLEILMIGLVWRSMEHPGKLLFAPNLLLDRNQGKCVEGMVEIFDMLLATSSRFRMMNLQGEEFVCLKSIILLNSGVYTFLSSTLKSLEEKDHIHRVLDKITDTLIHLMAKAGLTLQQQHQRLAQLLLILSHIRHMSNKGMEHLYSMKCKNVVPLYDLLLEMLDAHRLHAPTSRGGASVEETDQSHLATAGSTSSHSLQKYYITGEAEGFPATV
Outline: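 Quantitative HTS confirmation: compounds titrated at 15 concentrations onto estrogen-deprived VM7Luc4E2 cells carrying a four-ERE luciferase construct, with ICI-182,780 present at 10.0nM final. Signal is luminescence after 22hr exposure.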

[6] = target: Androgen receptor (Homo sapiens) (UniProt P10275); assay: qHTS assay to identify small molecule agonists of the androgen receptor (AR) signaling pathway in the presence of an antagonist (AID 1259381; calls by dose curve; also: nearly all actives have a fitted effect of over 15% in size)
Sequence of Androgen receptor (Homo sapiens) (P10275 whole entry, looked up): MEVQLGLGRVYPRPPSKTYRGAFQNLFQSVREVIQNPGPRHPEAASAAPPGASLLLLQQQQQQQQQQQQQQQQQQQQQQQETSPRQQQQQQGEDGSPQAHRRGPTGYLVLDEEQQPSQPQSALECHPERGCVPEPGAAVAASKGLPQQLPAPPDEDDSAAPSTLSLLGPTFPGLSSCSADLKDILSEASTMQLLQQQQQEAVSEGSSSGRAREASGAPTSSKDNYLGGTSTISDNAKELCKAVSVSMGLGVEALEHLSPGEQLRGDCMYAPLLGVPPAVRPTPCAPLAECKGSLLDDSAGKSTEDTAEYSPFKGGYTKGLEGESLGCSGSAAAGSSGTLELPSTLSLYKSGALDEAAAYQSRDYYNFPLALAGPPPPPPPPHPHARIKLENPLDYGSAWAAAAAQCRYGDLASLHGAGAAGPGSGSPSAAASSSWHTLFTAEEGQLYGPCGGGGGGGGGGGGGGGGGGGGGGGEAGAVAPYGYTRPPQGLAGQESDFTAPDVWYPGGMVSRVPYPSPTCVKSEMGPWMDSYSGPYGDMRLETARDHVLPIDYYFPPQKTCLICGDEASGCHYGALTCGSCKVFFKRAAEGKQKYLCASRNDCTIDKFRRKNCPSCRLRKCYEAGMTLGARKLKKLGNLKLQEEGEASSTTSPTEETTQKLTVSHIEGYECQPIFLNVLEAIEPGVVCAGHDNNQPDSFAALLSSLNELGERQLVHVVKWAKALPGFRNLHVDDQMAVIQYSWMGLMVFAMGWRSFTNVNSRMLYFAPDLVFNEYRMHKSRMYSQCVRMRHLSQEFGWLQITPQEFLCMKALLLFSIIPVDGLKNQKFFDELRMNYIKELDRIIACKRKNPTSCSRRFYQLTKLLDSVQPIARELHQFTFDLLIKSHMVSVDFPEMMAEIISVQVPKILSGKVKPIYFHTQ
Outline: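 Luminescent ONE-Glo read, 30min at room temperature, follows 16hr compound exposure (15 concentrations) of MDA-kb2 cells at 37C, 0% CO2, with nilutamide added at 3.0uM final.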

[7] = qHTS assay to identify small molecule antagonists of the estrogen receptor beta (ER-beta) signaling pathway - cell viability counter screen (AID 1259382); also: nearly all actives have a fitted effect of over 55% in size; also: potency is read from the fitted curve at half-maximal effect
Outline: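 Readout: luminescence, CellTiter-Glo, same wells as bla assay. System: ER-beta-UAS-bla GripTite HEK293T, 2% charcoal-stripped FBS. Exposure: compounds plus 1nM 17-beta-estradiol, 16 hr, 37C.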

[8] = qHTS assay to identify small molecule agonists or antagonists of the thyroid stimulating hormone receptor (TSHR) signaling pathway - wild type cell line counter screen (AID 1259384; calls by dose curve)
Outline: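 Wild-type HEK293 cells were plated 18 h at 37 C/5% CO2, pin-dosed with compound plus Ro20-1724 medium, held 30 min at room temperature, then given cAMP-d2 and anti-cAMP-cryptate; fluorescence was read after 1 h. Fifteen concentrations, triplicate.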

[9] = target: Thyrotropin receptor (Homo sapiens) (UniProt P16473); assay: qHTS assay to identify small molecule antagonists of the thyroid stimulating hormone receptor (TSHR) signaling pathway (AID 1259385; calls by dose curve; also: nearly all actives have a fitted effect of over 20% in size; also: potency is read from the fitted curve at half-maximal effect)
Sequence of Thyrotropin receptor (Homo sapiens) (P16473 whole entry, looked up): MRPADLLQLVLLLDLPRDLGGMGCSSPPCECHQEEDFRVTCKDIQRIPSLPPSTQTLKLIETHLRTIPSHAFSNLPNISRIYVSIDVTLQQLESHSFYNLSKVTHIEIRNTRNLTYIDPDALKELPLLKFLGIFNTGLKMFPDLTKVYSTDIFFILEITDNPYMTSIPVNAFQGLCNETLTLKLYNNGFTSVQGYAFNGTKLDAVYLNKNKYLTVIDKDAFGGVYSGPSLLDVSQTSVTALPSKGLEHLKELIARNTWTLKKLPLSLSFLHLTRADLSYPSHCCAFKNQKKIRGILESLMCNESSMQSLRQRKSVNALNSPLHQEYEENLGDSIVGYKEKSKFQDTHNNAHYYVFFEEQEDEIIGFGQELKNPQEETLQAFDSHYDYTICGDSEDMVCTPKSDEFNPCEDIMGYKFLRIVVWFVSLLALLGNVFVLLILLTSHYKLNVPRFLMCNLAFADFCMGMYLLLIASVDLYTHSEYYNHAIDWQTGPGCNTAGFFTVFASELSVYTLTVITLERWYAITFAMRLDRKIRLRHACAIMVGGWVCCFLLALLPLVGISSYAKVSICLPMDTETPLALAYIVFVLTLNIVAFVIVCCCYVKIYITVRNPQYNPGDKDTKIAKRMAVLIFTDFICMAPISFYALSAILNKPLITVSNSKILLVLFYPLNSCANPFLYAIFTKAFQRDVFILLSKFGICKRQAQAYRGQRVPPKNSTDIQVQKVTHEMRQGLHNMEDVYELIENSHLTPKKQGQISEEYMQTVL
Outline: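 TSHR-HEK293 cells were plated and held 18 h at 37C/5% CO2, then given compound plus Ro20-1724 and stimulated with TSH at 1.5 ng/mL final. After 30 min at room temperature, cAMP was detected with cAMP-d2/anti-cAMP-cryptate (1 h) by fluorescence.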

Measured: Potency

CC(=O)[O-].CC(=O)[O-].[Co+2]
inactive: [1] | [2] | [3]

CCCCC/C=C\C/C=C\C/C=C\C/C=C\CCCC(=O)NCC(=O)O
active: [3] 11.9 µM
inactive: [1] | [4] | [2] | [5]

Fc1ccc(C(OCCN2CCN(CCCc3ccccc3)CC2)c2ccc(F)cc2)cc1
inactive: [6] | [5] | [8]
active: [1] 5.31 µM | [2] 26.6 µM | [3] 26.6 µM | [7] 26.6 µM

O=[N+]([O-])c1cc(C(F)(F)F)c(Cl)c([N+](=O)[O-])c1Nc1ncc(C(F)(F)F)cc1Cl
inactive: [5]
active: [1] 3.86 µM | [2] 6.11 µM | [3] 6.86 µM | [7] 8.63 µM | [9] 61.1 µM

CC[N+]1(CC)CCC(OC(=O)C(O)(c2ccccc2)c2ccccc2)C1 (configuration not stated)
not listed: [4] | [6]
inactive: all other assays above

[C-]1=CC=CC1.[Cl][Zr+2][Cl].c1cc[cH-]c1
inactive: [1] | [2] | [3] | [7]
